Key:
Assay in all cases: PBM binding z-score (relative to random genomic background probes); higher = stronger binding; sequences stand for … in GC…GCGATTGACAGCGTAGAATGAAGG
[1] = system: RARb homodimer (NR concentration 270 nM)
Method in brief: (§1)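 Custom Agilent 4×180K protein-binding microarrays carried double-stranded probes. Their 34-nt variable regions held direct-repeat seeds, single-nucleotide variants, half-site ablations and random human genomic background sequences. Arrays were incubated 1 h with ligand-free nuclear receptor dimers in PBS pH 7.4, 2% milk, 0.02% Triton X-100, 1 mM DTT, 0.2 mg/mL BSA and 0.4 mg/ml salmon testes DNA. Antibodies against each partner (one per run) detected binding, and scanned fluorescence was regression-normalized. Binding z-scores use random background probes as reference.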

[2] = system: RARg:RXRa (NR concentration 270 nM, RXRa partner concentration 90 nM)
Method in brief: as §1

[3] = system: RARg homodimer (NR concentration 270 nM)
Method in brief: as §1

[4] = system: RXRa DBDmut IVT, anti-RXR (DBD mutation: RXRa K156A/R161A, NR concentration 90 nM)
Method in brief: as §1

[5] = system: RXRa homodimer (NR concentration 180 nM)
Method in brief: as §1

[6] = system: THRa:RXRa (NR concentration 90 nM, RXRa partner concentration 90 nM)
Method in brief: as §1

[7] = system: THRa homodimer (NR concentration 90 nM)
Method in brief: as §1

[8] = system: VDR homodimer (NR concentration 270 nM)
Method in brief: as §1

CCGACTGGGGCATAAGGTTACCATCAGCCAGCCC
PBM binding z-score [1]: 1.72
PBM binding z-score [2]: 1.41
PBM binding z-score [3]: 1
PBM binding z-score [4]: -0.242
PBM binding z-score [5]: 1.03
PBM binding z-score [6]: 1.98
PBM binding z-score [7]: 1.33
PBM binding z-score [8]: -0.0619

AATACAGGGTCACTATGCCAGAGTAGGTACGAAT
PBM binding z-score [1]: 2.83
PBM binding z-score [2]: 4.76
PBM binding z-score [3]: 4.14
PBM binding z-score [4]: 2.94
PBM binding z-score [5]: 5.15
PBM binding z-score [6]: 3.31
PBM binding z-score [7]: 1.27
PBM binding z-score [8]: 2.48

CAAACTAGGTCACGAAAGGTCAAAGGCGAATGAC
PBM binding z-score [1]: 5.95
PBM binding z-score [2]: 8.09
PBM binding z-score [3]: 8.64
PBM binding z-score [4]: 1.99
PBM binding z-score [5]: 8.7
PBM binding z-score [6]: 5.15
PBM binding z-score [7]: 2.55
PBM binding z-score [8]: 3.38

CCGACTGGGGCTTAAGGTTACCATAAGCCAGCCC
PBM binding z-score [1]: 0.796
PBM binding z-score [2]: 0.272
PBM binding z-score [3]: 0.0964
PBM binding z-score [4]: -0.55
PBM binding z-score [5]: 0.688
PBM binding z-score [6]: 2.53
PBM binding z-score [7]: 1.94
PBM binding z-score [8]: -0.232

CCGACTGGGGAAGAAAGGTTACCATACCATCCGG
PBM binding z-score [1]: 1.97
PBM binding z-score [2]: 0.982
PBM binding z-score [3]: 0.848
PBM binding z-score [4]: -0.897
PBM binding z-score [5]: 1.49
PBM binding z-score [6]: 1.09
PBM binding z-score [7]: -0.21
PBM binding z-score [8]: -0.0513

TCGAGTAGTTTAGTCGGGGCATTCAGCCAACATA
PBM binding z-score [1]: 0.253
PBM binding z-score [2]: -0.495
PBM binding z-score [3]: -0.511
PBM binding z-score [4]: 0.57
PBM binding z-score [5]: -0.338
PBM binding z-score [6]: 0.245
PBM binding z-score [7]: 0.214
PBM binding z-score [8]: 0.234

CTCGAAAGGTCGTGCTCAGGCGAGTATACCAAAC
PBM binding z-score [1]: 2.65
PBM binding z-score [2]: 4.35
PBM binding z-score [3]: 3.64
PBM binding z-score [4]: 1.3
PBM binding z-score [5]: 4.75
PBM binding z-score [6]: 2.88
PBM binding z-score [7]: -0.037
PBM binding z-score [8]: 0.812

GCTAGTTGGTCAGTAACAGGTCACACACCGGTCG
PBM binding z-score [1]: 3.38
PBM binding z-score [2]: 2.86
PBM binding z-score [3]: 2.06
PBM binding z-score [4]: 0.0356
PBM binding z-score [5]: 2.11
PBM binding z-score [6]: 2.13
PBM binding z-score [7]: 1.06
PBM binding z-score [8]: 0.753

CCGAGTAGGTTCTGGGGCATTCAGGCAACGGTGA
PBM binding z-score [1]: 0.469
PBM binding z-score [2]: -0.508
PBM binding z-score [3]: -0.495
PBM binding z-score [4]: -0.0942
PBM binding z-score [5]: -0.58
PBM binding z-score [6]: 0.118
PBM binding z-score [7]: 0.0185
PBM binding z-score [8]: 0.0206

ATCTCTAGGTAAGCCTCAGTTCAGTGAAGAACGC
PBM binding z-score [1]: 0.726
PBM binding z-score [2]: 0.273
PBM binding z-score [3]: 0.0936
PBM binding z-score [4]: 0.247
PBM binding z-score [5]: 0.103
PBM binding z-score [6]: 0.985
PBM binding z-score [7]: 1.15
PBM binding z-score [8]: 1.21

TCTTGGAGATCAGCAGGTTAAGAAAGCTGGCCAA
PBM binding z-score [1]: -0.0506
PBM binding z-score [2]: -0.0345
PBM binding z-score [3]: -0.56
PBM binding z-score [4]: 0.285
PBM binding z-score [5]: 0.182
PBM binding z-score [6]: 0.0283
PBM binding z-score [7]: -0.695
PBM binding z-score [8]: -0.225

CGTTACGGGTCACTGACAGGTTATAGCATTTGGA
PBM binding z-score [1]: 3.43
PBM binding z-score [2]: 5.78
PBM binding z-score [3]: 4.8
PBM binding z-score [4]: 1.74
PBM binding z-score [5]: 5.12
PBM binding z-score [6]: 3
PBM binding z-score [7]: 0.0977
PBM binding z-score [8]: 0.672

AGATGTAGGTTACATCCGGGTCATTCAGGCTATG
PBM binding z-score [1]: 2.87
PBM binding z-score [2]: 3.6
PBM binding z-score [3]: 2.14
PBM binding z-score [4]: 0.74
PBM binding z-score [5]: 3.33
PBM binding z-score [6]: 3.72
PBM binding z-score [7]: 2.08
PBM binding z-score [8]: 2.53

TAGCCTAGGTCAAATCGGGCCAGTATACGCTATA
PBM binding z-score [1]: 2.7
PBM binding z-score [2]: 4.3
PBM binding z-score [3]: 4.47
PBM binding z-score [4]: 0.997
PBM binding z-score [5]: 3.31
PBM binding z-score [6]: 4.59
PBM binding z-score [7]: 0.89
PBM binding z-score [8]: 0.378

ACTATTAGTTGACCTAGGGCAACCGATACGACGC
PBM binding z-score [1]: 3.05
PBM binding z-score [2]: 2.88
PBM binding z-score [3]: 2.36
PBM binding z-score [4]: 0.89
PBM binding z-score [5]: 2.55
PBM binding z-score [6]: 2.96
PBM binding z-score [7]: 1.6
PBM binding z-score [8]: 0.946

GCGACTGGGACATCAGCAGGTTACCATAACTTAA
PBM binding z-score [1]: 0.428
PBM binding z-score [2]: -0.00527
PBM binding z-score [3]: 0.0107
PBM binding z-score [4]: -0.5
PBM binding z-score [5]: 0.176
PBM binding z-score [6]: 0.674
PBM binding z-score [7]: 0.0254
PBM binding z-score [8]: -0.459

ATATTTAGGTTACATCCGGGTCATTCAGGCTATG
PBM binding z-score [1]: 3.1
PBM binding z-score [2]: 3.51
PBM binding z-score [3]: 2.31
PBM binding z-score [4]: 1.39
PBM binding z-score [5]: 3.32
PBM binding z-score [6]: 4.1
PBM binding z-score [7]: 3.84
PBM binding z-score [8]: 3.54

CCTCGGAGGACAGAAGGTCTGAGCTGTCCGCTTT
PBM binding z-score [1]: -0.106
PBM binding z-score [2]: -0.159
PBM binding z-score [3]: 0.14
PBM binding z-score [4]: -0.0896
PBM binding z-score [5]: -0.825
PBM binding z-score [6]: -0.0206
PBM binding z-score [7]: -0.537
PBM binding z-score [8]: -0.369

CCTTACGGGTCACTGACAGTTTATAGCATTTGGA
PBM binding z-score [1]: 3.2
PBM binding z-score [2]: 5.31
PBM binding z-score [3]: 4.77
PBM binding z-score [4]: 2.11
PBM binding z-score [5]: 5.48
PBM binding z-score [6]: 2.74
PBM binding z-score [7]: 0.505
PBM binding z-score [8]: 1.42

CGAACTAGGACAAGGACAGTGAATCTCCGCACGC
PBM binding z-score [1]: 0.532
PBM binding z-score [2]: 0.083
PBM binding z-score [3]: 0.606
PBM binding z-score [4]: 0.343
PBM binding z-score [5]: 0.0441
PBM binding z-score [6]: 1.8
PBM binding z-score [7]: 1.32
PBM binding z-score [8]: 0.0217

GCTGCTAGGTCAGGTGGGTCAGCTAACGGGTACG
PBM binding z-score [1]: 3.64
PBM binding z-score [2]: 3.41
PBM binding z-score [3]: 4.26
PBM binding z-score [4]: 0.0363
PBM binding z-score [5]: 2.07
PBM binding z-score [6]: 2.57
PBM binding z-score [7]: 0.719
PBM binding z-score [8]: 0.861

TCAGACAGCTGAAGGTAACTCAGGTACGCAGTCG
PBM binding z-score [1]: -0.661
PBM binding z-score [2]: -0.115
PBM binding z-score [3]: -0.24
PBM binding z-score [4]: 0.764
PBM binding z-score [5]: 0.413
PBM binding z-score [6]: 1.05
PBM binding z-score [7]: -0.685
PBM binding z-score [8]: -0.186

GATACAGGGTCAGCTAGAGGCCAGCGTATGGAAA
PBM binding z-score [1]: 3.69
PBM binding z-score [2]: 6.91
PBM binding z-score [3]: 5.12
PBM binding z-score [4]: 0.996
PBM binding z-score [5]: 4.79
PBM binding z-score [6]: 3.11
PBM binding z-score [7]: 0.434
PBM binding z-score [8]: 0.825

CGAACTAGGTCATTGACAGGACAGAGAATAGTAA
PBM binding z-score [1]: 2.47
PBM binding z-score [2]: 4.41
PBM binding z-score [3]: 4.12
PBM binding z-score [4]: 2.25
PBM binding z-score [5]: 2.5
PBM binding z-score [6]: 2.8
PBM binding z-score [7]: 0.787
PBM binding z-score [8]: 1.26

ACTAGCAGACCAAGTTTGGGTCACTCAAACAAAG
PBM binding z-score [1]: 1.57
PBM binding z-score [2]: 0.911
PBM binding z-score [3]: 0.702
PBM binding z-score [4]: -0.0274
PBM binding z-score [5]: 0.79
PBM binding z-score [6]: 1.98
PBM binding z-score [7]: 0.78
PBM binding z-score [8]: 0.00842

TCTTGAAGATCAAGCAGGTTAAGAAAGCCTGAGT
PBM binding z-score [1]: -0.113
PBM binding z-score [2]: -0.172
PBM binding z-score [3]: -0.516
PBM binding z-score [4]: 0.456
PBM binding z-score [5]: 0.318
PBM binding z-score [6]: 0.216
PBM binding z-score [7]: -0.679
PBM binding z-score [8]: -0.115

TCATATAGGTATTACAGGTGAAAGTCGGCATCTA
PBM binding z-score [1]: 0.804
PBM binding z-score [2]: 0.652
PBM binding z-score [3]: 0.438
PBM binding z-score [4]: 1.81
PBM binding z-score [5]: 1.35
PBM binding z-score [6]: 0.854
PBM binding z-score [7]: 0.684
PBM binding z-score [8]: 0.524

TATACAGGGTCAAGGGCCAGAGTACGAATGTCGA
PBM binding z-score [1]: 3.62
PBM binding z-score [2]: 5.65
PBM binding z-score [3]: 5.33
PBM binding z-score [4]: 2.14
PBM binding z-score [5]: 6.23
PBM binding z-score [6]: 3.68
PBM binding z-score [7]: 1.08
PBM binding z-score [8]: 2.13

— the supplement of paper PMC6555819
